From PubChem BioAssay
Calls of active or inactive are those of the source. Unless noted, the rule behind the calls is not given here.

Legend:
[1] = tested on: XIP peptide (Xip251-270) binding; assay: small-molecule binders of XIP peptide, primary screen, biochemical, small-molecule microarray, fluorescence 635/667 nm, 0.1 µg/mL protein (AID 1182); conditions: fluorescent protein binding, 635 nm, higher = more signal, called active from +8 up or from −8 down
[2] = tested on: XIP peptide (Xip251-270); assay: small-molecule binders of XIP peptide, primary screen, biochemical, small-molecule microarray, fluorescence 635/667 nm, 0.5 µg/mL protein (AID 1183); conditions: small-molecule microarray binding, fluorescence 635 nm; higher = more signal
[3] = Plasmodium falciparum growth inhibition, primary screen, strain 3D7, DAPI fluorescence, 100 nL (AID 1184);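 note: parasites grown inside human red blood cells in medium with human serum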; conditions: P. falciparum 3D7 growth, 3 d, higher = more signal
[4] = target: Homeobox protein Hox-A13 (Mus musculus) (UniProt Q62424); assay: inhibitors of HoxA13-DNA binding, primary screen, biochemical, fluorescence polarization, labeled oligonucleotide (AID 1185); conditions: 15 min, higher = more signal, called active from +8 up or from −8 down
Homeobox protein Hox-A13 (Mus musculus), sequence (Q62424 whole entry, looked up): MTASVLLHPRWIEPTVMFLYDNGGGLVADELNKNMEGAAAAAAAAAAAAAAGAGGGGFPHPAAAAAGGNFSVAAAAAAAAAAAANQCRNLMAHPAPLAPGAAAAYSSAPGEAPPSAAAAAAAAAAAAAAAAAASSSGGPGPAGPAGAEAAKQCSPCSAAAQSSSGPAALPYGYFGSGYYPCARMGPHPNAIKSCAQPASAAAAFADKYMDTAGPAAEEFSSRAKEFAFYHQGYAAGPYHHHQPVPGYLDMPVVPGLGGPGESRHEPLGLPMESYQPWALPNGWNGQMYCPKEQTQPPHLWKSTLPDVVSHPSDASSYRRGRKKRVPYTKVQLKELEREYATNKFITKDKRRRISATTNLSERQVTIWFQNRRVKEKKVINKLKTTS

[5] = inhibitors of hydroxyurea-induced Chk1 phosphorylation, primary screen, imaging, HeLa, phospho-Chk1 antibody, percent positive cells (AID 1186); conditions: hydroxyurea-induced phospho-Chk1 immunofluorescence imaging, higher = more signal
[6] = inhibitors of hydroxyurea-induced Chk1 phosphorylation, primary screen, imaging, HeLa, phospho-Chk1 nuclear intensity (AID 1187); conditions: hydroxyurea-induced phospho-Chk1 immunofluorescence imaging, higher = more signal

Row | Structure (SMILES) | composite z-score [1] | composite z-score [2] | z-score [3] | z-score [4] | z-score [5] | z-score [6]
1 | COC(=O)[C@@]1(Cc2ccccc2)[C@@H]2C(=CC(=O)[C@H]2CC(=O)C(=O)N(C)C)CN1C(=O)c1ccccc1 | 0.0477 (inactive) | 0.345 | -0.99 | -3.77 (inactive) | 0.0041 (inactive) | 0.253 (inactive)
2 | COCCOC(=O)N1C(=O)[C@@]2(c3cc(C#Cc4ccc(OC)cc4)ccc31)[C@H](c1ccc(O)cc1)N1[C@H](c3ccccc3)[C@H](c3ccccc3)OC(=O)[C@H]1[C@@H]2C(=O)N1CCCCCCC1 | 0.711 (inactive) | 0.436 | -1.55 | 1.36 (inactive) | -0.0871 (inactive) | -0.171 (inactive)
3 | N#Cc1ccc(NN2C(C(O)c3ccc(F)cc3)C=CC3C(=O)N(c4ccccc4)C(=O)C32)cc1 (stereo not drawn) | 0.536 (inactive) | 0.634 | -0.573 | -0.0009 (inactive) | -0.0909 (inactive) | -0.0009 (inactive)
4 | C=CCC(OC(C)=O)[C@@H]1[C@@H](N(Cc2ccc(-c3ccccc3)cc2)C(=O)Cc2ccc(F)cc2)c2cc(OCCCO)ccc2N1C(=O)Cc1ccc(OC)cc1 (stereo partly drawn) | 0.0187 (inactive) | -0.308 | -0.939 | -2.3 (inactive) | -0.245 (inactive) | -0.23 (inactive)
5 | COCCCNC(=O)[C@@]1(Sc2ccc(C)cc2)CC(=O)N(C2CCCCC2)[C@@H]1c1ccc(CO)cc1 | -0.0795 (inactive) | 0.421 | -0.715 | -3.21 (inactive) | 0.317 (inactive) | 0.592 (inactive)
6 | COc1ccc([Si](C)(C)[C@@H]2[C@@H](CCO)O[C@]3(C(=O)N(Cc4ccc(N5CCCCC5=O)cc4)c4ccccc43)[C@H]2C)cc1 | 2.99 (inactive) | 0.769 | -2.69 | -5.03 (inactive) | -0.913 (inactive) | 0.261 (inactive)
7 | CCCNC(=O)[C@@H]1c2ccccc2C(=O)N(C(C)C)[C@H]1c1ccc(CO)cc1 | 0.251 (inactive) | 0.658 | -0.473 | -1.88 (inactive) | -0.247 (inactive) | -0.333 (inactive)
8 | CCCCCCCCCCC(O)C1C=CC2C(=O)N(C)C(=O)C2N1NC(=O)OC(C)(C)C (stereo not drawn) | 0.0658 (inactive) | 0.502 | -0.451 | -2.93 (inactive) | 1.91 (inactive) | 1.4 (inactive)
9 | C=CCC(OC(C)=O)[C@@H]1[C@@H](N(Cc2ccc(-c3cccc(C(F)(F)F)c3)o2)C(=O)c2ccc(-c3ccccc3)cc2)c2cc(OCCCO)ccc2N1C(=O)c1ccc2ccccc2n1 (stereo partly drawn) | -0.211 (inactive) | -0.102 | -0.746 | -1.33 (inactive) | 0.768 (inactive) | 0.615 (inactive)
10 | CN(C)C(=O)[C@@]1(CCS(=O)(=O)c2ccccc2)N=C(c2ccc(OCCCO)cc2)O[C@H]1c1ccccc1 | 0.77 (inactive) | 0.704 | -1.48 | -6.87 (inactive) | -0.13 (inactive) | -0.0208 (inactive)
11 | C=CCN1C(=O)[C@@]2(O[C@@H](CCn3cc([C@H](O)c4ccccc4)nn3)[C@H]([Si](C)(C)c3ccc(OC)cc3)[C@H]2C)c2cc(N3CCC3=O)ccc21 | -0.0195 (inactive) | -0.114 | -2.1 | -5.38 (inactive) | -0.108 (inactive) | 0.582 (inactive)
12 | O=C(CS)NCCCCCCNC(=O)[C@H]1C[C@H]2C(=O)N[C@@H](Cc3ccccc3)C(=O)N2[C@H]1c1ccc(O)cc1 | 0.398 (inactive) | 0.849 | -0.0607 | -1.23 (inactive) | -0.836 (inactive) | -0.555 (inactive)
13 | CN(C)C(=O)[C@]1(CCS(=O)(=O)c2ccccc2)N=C(c2ccc(OCCCO)cc2)O[C@@H]1c1ccccc1N=[N+]=[N-] | 1.1 (inactive) | 0.821 | -2.34 | -3.11 (inactive) | -0.197 (inactive) | -0.447 (inactive)
14 | C=CCC(OC(C)=O)[C@@H]1[C@@H](N(Cc2cccc3ccccc23)C(=O)Cc2ccc(F)cc2)c2cc(OCCCO)ccc2N1C(=O)c1ccc2ccccc2n1 (stereo partly drawn) | -0.533 (inactive) | -0.272 | -2.13 | -1.34 (inactive) | -0.172 (inactive) | -0.761 (inactive)
15 | C=CCC(OC(C)=O)[C@@H]1[C@@H](N(Cc2cc3ccccc3o2)C(=O)c2ccc(-c3ccccc3)cc2)c2cc(OCCCO)ccc2N1C(=O)c1ccc2ccccc2c1 (stereo partly drawn) | -0.252 (inactive) | -0.273 | -1.41 | -0.926 (inactive) | 0.347 (inactive) | 0.433 (inactive)
16 | COC(=O)c1c(CC[C@@H](CO)NC(=O)N2CCC[C@H]2Cn2cc(Cc3ccccc3)nn2)oc(C(C)=O)c1C(=O)OC | 2.25 (inactive) | 0.889 | -0.547 | -3.88 (inactive) | -0.358 (inactive) | -0.522 (inactive)
17 | CC(C)OC(=O)C=C1C[C@@H](c2ccc(C(F)(F)F)cc2)O[C@@H](c2ccc(C(F)(F)F)cc2)O1 | 0.416 (inactive) | 0.567 | -0.266 | -3.22 (inactive) | -0.272 (inactive) | 0.0075 (inactive)

Row | Structure (SMILES) | composite z-score [1] | composite z-score [2] | z-score [3] | z-score [4] | z-score [5] | z-score [6]
18 | [N-]=[N+]=NCc1ccccc1[C@@H]1OC(c2ccc(OCCCO)cc2)=N[C@]1(CCS(=O)(=O)c1ccccc1)C(=O)NCC(O)CO (stereo partly drawn) | 2.02 (inactive) | 0.831 | -2.26 | -1.52 (inactive) | -0.519 (inactive) | -0.524 (inactive)
19 | COc1cc(CO)cc(I)c1O[C@H]1C=C(C(=O)NCCO)C[C@@H](NCc2ccc(F)cc2)[C@@H]1O | -0.35 (inactive) | 0.728 | -3.1 | -7.05 (inactive) | -0.926 (inactive) | -2.03 (inactive)
20 | COc1ccc(-c2nc(-c3ccccc3)c3c(c2C)CO[Si]3(C(C)C)C(C)C)cn1 | -0.447 (inactive) | -0.447 | 0.193 | -3.37 (inactive) | 0.0411 (inactive) | 0.126 (inactive)
21 | COCCOC(=O)N1C(=O)[C@@]2(c3cc(C#Cc4ccc(OC)cc4)ccc31)[C@H](C(=O)Nc1nc3ccccc3s1)[C@H]1C(=O)O[C@H](c3ccccc3)[C@H](c3ccccc3)N1[C@@H]2c1ccc(OCCO)cc1 | 0.127 (inactive) | 0.623 | -1.69 | 2.34 (inactive) | 0.0676 (inactive) | 0.0745 (inactive)
22 | COC(=O)[C@@]1(Cc2ccc(OC)cc2)[C@H]2c3cc(C(=O)N(C)C)n(C[C@H](O)CO)c3C[C@H]2CN1C(=O)c1ccccc1 | 0.309 (inactive) | -0.587 | -1.74 | -3.35 (inactive) | 0.708 (inactive) | 0.22 (inactive)
23 | COc1ccc([Si](C)(C)[C@@H]2[C@@H](CC(=O)N(CCO)Cc3ccccc3)O[C@]3(C(=O)N(Cc4cccc(N5CCOC5=O)c4)c4ccccc43)[C@H]2C)cc1 | 1.18 (inactive) | 0.799 | -2.16 | -2.52 (inactive) | 0.437 (inactive) | -0.0407 (inactive)
24 | COC(=O)c1c(CC[C@@H](CO)NC(=O)N[C@H](Cn2cc(C3(O)CCCCC3)nn2)C(C)C)oc(C(C)=O)c1C(=O)OC | 0.0887 (inactive) | 0.837 | -2.24 | -1.69 (inactive) | 0.303 (inactive) | 0.608 (inactive)
25 | COc1ccc(CN(C2=CC[C@@]3(C(N)=O)C(=O)C(Cl)=C(Cl)C(=O)[C@@]3(C#N)C2)S(=O)(=O)c2ccc(Br)cc2)cc1 | 0.68 (inactive) | 0.923 | 0.435 | -6.44 (inactive) | -0.207 (inactive) | -0.179 (inactive)
26 | COc1ccc([Si](C)(C)[C@H]2[C@H](CCn3cc([C@H](O)c4ccccc4)nn3)O[C@@]3(C(=O)N(Cc4ccc(N5C(=O)c6cccc7cccc5c67)cc4)c4ccccc43)[C@@H]2C)cc1 | 0.784 (inactive) | 0.199 | -1.59 | -0.717 (inactive) | -0.283 (inactive) | -0.162 (inactive)
27 | O=C1O[C@@H](c2ccccc2)[C@@H](c2ccccc2)N2[C@@H](c3ccc(O)cc3)[C@]3(C(=O)Nc4ccc(C#CC5(O)CCCCCC5)cc43)[C@@H](C(=O)NC[C@H](O)c3ccccc3)[C@H]12 | 0.0382 (inactive) | 0.691 | -0.627 | -3.55 (inactive) | 0.206 (inactive) | 0.345 (inactive)
28 | CCCCCCCCCCC(O)C1C=CC2C(=O)N(C)C(=O)C2N1Nc1ccc([N+](=O)[O-])cc1[N+](=O)[O-] (stereo not drawn) | -0.0993 (inactive) | 0.464 | 0.625 | -3.99 (inactive) | 0.496 (inactive) | -0.12 (inactive)
29 | COC(=O)Cn1c(C(=O)N(C)C)cc2c1C[C@H]1CN(C(=O)c3ccccc3)[C@@](Cc3ccc(F)cc3)(C(=O)OC)[C@@H]21 | 1.69 (inactive) | -0.196 | -0.0793 | -4.28 (inactive) | 0.927 (inactive) | 1.08 (inactive)
30 | [N-]=[N+]=NCc1ccccc1C[C@@]1(C(=O)N2CCOCC2)N=C(c2ccc(OCCCO)cc2)O[C@@H]1c1ccccc1 | 0.761 (inactive) | 0.74 | -2.73 | -4.1 (inactive) | 0.123 (inactive) | 0.608 (inactive)
31 | COCCCNC(=O)[C@]1(CCS(=O)(=O)c2ccccc2)N=C(c2ccc(OCCCO)cc2)O[C@@H]1c1ccccc1N=[N+]=[N-] | 1.26 (inactive) | 0.731 | -2.4 | -3.71 (inactive) | -0.198 (inactive) | -0.266 (inactive)
32 | Cc1ccc(S[C@]2(C(=O)NCCCN(C)C)CC(=O)N(C3CCCCC3)[C@@H]2c2ccc(CO)cc2)cc1 | 0.332 (inactive) | 0.0388 | -1.54 | -1.9 (inactive) | 0.487 (inactive) | 0.866 (inactive)
33 | O=C1O[C@H](c2ccccc2)[C@H](c2ccccc2)N2[C@H]1[C@@H](C(=O)Nc1nc3ccccc3s1)[C@]1(C(=O)Nc3ccc(C#CC4(O)CCCCCC4)cc31)[C@H]2c1ccccc1OCCO | 0.0536 (inactive) | 0.812 | -2.09 | 2.05 (inactive) | 0.66 (inactive) | 0.976 (inactive)
